Screens (PubChem BioAssay)
ELG1 DNA repair: ELG1-dependent DNA repair inhibition | HEK293T ELG1-luciferase reporter, luminescence, 16 h; DNA damage induced by 5-fluorouridine | 330,000 tested, 2.3% active | Potency, µM (highest dose often 46.1 µM), for the others: at the highest dose activity change, negative = inhibition, most hits filed as inhibitors; also: potency is read from the fitted curve at half-maximal effect; nearly all actives have a fitted effect of over 55% in size
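Step one: seed 2,000 cells per well. Step two: pin-transfer compound or DMSO alongside 5-fluorouridine. Step three: incubate 16 hr, 37 °C, 5% CO2. Step four: add ONE-Glo, wait 30 min, read luminescence.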
DT40 TDP1 no CPT: qHTS for Inhibitors of human tyrosyl-DNA phosphodiesterase 1 (TDP1): qHTS in cells in absence of CPT; DT40 Tdp1-/- hTDP1 cells, no CPT, ATP luminescence, 48 h; Potency, µM (series often up to 46.2 µM), for the others: at the highest dose activity change, negative = growth inhibition, usual class: inhibitors; 420,000 tested, 15% active; also: potency is read from the fitted curve at half-maximal effect; nearly all actives have a fitted effect of over 55% in size
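Growth kinetics read by CellTiter-Glo luminescence after ≥48 hr at 37 °C. Cells: DT40 Tdp1-/- stably carrying human TDP1, 400 per well, compound exposure in the absence of CPT (DMSO vehicle).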
TDP1 cell CPT: growth inhibition of DT40 Tdp1-/-;hTDP1 cells with camptothecin (screen for TDP1 inhibitors) | chicken DT40 Tdp1-/-;hTDP1 cells + 20 nM CPT, ATP luminescence, 48 h | Potency, µM (doses to about 46.2 µM), without a hit: top-dose activity change, negative = growth inhibition, usual class: inhibitors | 420,000 tested, 12% active | AID 686979; also: potency is read from the fitted curve at half-maximal effect; nearly all actives have a fitted effect of over 55% in size
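Cell growth measured by CellTiter-Glo luminescence after a minimum 48 h, 37 C compound exposure with 20 nM CPT in Tdp1-knockout DT40 cells stably expressing hTDP1, seeded 400/well; qHTS titration format.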
HT1080-NT tox: kills 2HG-producing HT-1080-NT fibrosarcoma cells. Potency, µM (highest dose often 46.1 µM), for the others: at the top dose activity, negative = less viability, usual class: cytotoxic. HT-1080-NT fibrosarcoma viability, CellTiter-Glo ATP luminescence, 48 h. 360,000 tested, 1.6% active;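 also: NT is the 2HG producing partner of a matched IDH1 knockdown line; potency is read from the fitted curve at half-maximal effect; 0% = DMSO-treated cells and -100% = media-only wells without cells; nearly all actives have a fitted effect of over 55% in size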
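HT-1080-NT fibrosarcoma cells (2HG-overproducing), 750 cells/well in RPMI with 5% FBS, dosed after 2 h and incubated 48 h at 37C. CellTiter-Glo luminescence normalized to DMSO and no-cell wells; concentration-response curves fitted and classed.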
IL1B secr inh: blocks inflammasome-driven IL-1 beta release; THP-1 LPS/ATP IL-1B secretion, AlphaLISA, 16 h; stronger effect = lower value; activity change, % at 57.5 µM; 360,000 tested, 4.7% active; in the data active = activity change below about -50%; inconclusive = mostly about -30% to -49%
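Secreted IL-1B measured by AlphaLISA bead assay after 16 h compound exposure of THP-1 cells; compounds (final up to 57.5 uM) added 1 h before LPS (250 ng/mL) and ATP (1.25 mM) stimulation; lower signal means less secretion.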
HT1080 IDH1KD tx: toxicity to HT-1080 IDH1 knockdown cells (counter line). HT-1080 IDH1 knockdown viability, ATP luminescence, 48 h. Potency, µM (series often up to 46.1 µM), without a hit: at the top dose activity, negative = toxicity, hits mostly cytotoxic. 360,000 tested, 2% active. AID 686971;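 also: potency is read from the fitted curve at half-maximal effect; 0% = DMSO wells and -100% = cell-free medium wells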
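Luminescent ATP read-out (CellTiter-Glo, 10 min at room temperature) after 48 h compound exposure at 37 °C gave viability of IDH1-knockdown HT-1080 cells. Activity was normalised to DMSO and cell-free wells, then fitted as concentration-response curves.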
An asterisk follows results filed as active; ? = inconclusive; · = no result given; [ ] = dose if it differs, or a comment. An excerpt weighted towards active compounds, which were near 19% of everything screened. Unless noted, calls follow the shape of the dose curve; as a rule, active = well fitted curve in the direction sought with a large enough effect; inconclusive = small, poorly fitted or top-dose-only effect, or another doubt; inactive = no such curve, though single readings can be large; an effect the other way counts as inactive or inconclusive. Unless noted, % is scaled to controls: 0 for no effect and ±100 for the full control effect.

SMILES | ELG1 DNA repair | DT40 TDP1 no CPT | TDP1 cell CPT | HT1080-NT tox | IL1B secr inh | HT1080 IDH1KD tx
Fc1ccccc1NC(=S)NNc1ncc(C(F)(F)F)cc1Cl | ? | 23.1µM* | ? | ? | -19.9 | ?
COc1cccc(Cc2nc3cccnc3n2C2CCN(C(=O)c3n[nH]c4c3CCCC4)CC2)c1 | · | -18.2% | 3.5%[9.04 µM] | · | · | ·
O=c1[nH]c(=O)c2cc([N+](=O)[O-])cc([N+](=O)[O-])c2[nH]1 | ? | ? | ? | 0.7% | -73.5* | -11.3%
Cc1ccc(N(Cc2cccs2)C(=O)c2ccccc2Cl)cc1 | · | 18.4µM* | 13µM* | · | · | ·
O=C(Cn1cnc2ccccc2c1=O)Nc1nnc(SCc2ccc(Cl)cc2)s1 | 1.5% | -4.8% | 2.2% | ? | 2.8 | 5.6%
Cc1ccnn1Cc1cc(C(=O)O)c2ccccc2n1 | -12.9% | -21.0% | -2.0% | -6.5% | 20.2 | 0.2%
CCOc1ccc(NC(=O)N(C)CCc2c(C)nn(C)c2C)cc1 | · | -27.9% | 1.3% | · | · | ·
COc1ccccc1NC(=O)CON=C(N)CC(=O)NC1CCCCC1 | 0.0% | -0.3% | -3.6% | 1.2% | 5.9 | 6.3%
COCC(=O)N1CCCC(C(=O)c2ccc(-c3ccccc3)cc2)C1 (stereo not given) | 27.9% | ? | ? | 9.1% | -9.6 | 13.4%
CC(=O)N1CCN(CCS(=O)(=O)c2ccc(Br)cc2)CC1 | 21.8% | -2.4% | -10.3% | 0.6% | -53.2* | 2.6%
CCN1C(=O)C2(c3ccccc31)c1c(oc3ccccc3c1=O)C(=O)N2CCOC (stereo not given) | · | -13.6% | -10.4% | · | · | ·
O=C(NC1CCCCCC1)C1CCN(C(=O)N2CCOc3ccc(Cl)cc32)CC1 | · | ? | 25.9µM* | · | · | ·
CC[C@]12c3[nH]c4ccc(Cl)cc4c3CCN1C(=O)[C@@H](CC(=O)NCCN1CCOCC1)C[C@@H]2C(=O)N1CCN(C(=O)c2ccco2)CC1 | 4.0% | -1.6% | -12.0% | 0.0% | -6.7 | 0.3%
Cc1cc(NC(=O)c2ccc(S(=O)(=O)N3CCOCC3)cc2)nc2c1c(=O)oc1ccccc12 | 2.8% | · | · | · | · | ·
C[C@H](CO)N1C[C@H](C)[C@@H](CN(C)C)Oc2c(NS(=O)(=O)c3ccc(F)cc3)cccc2C1=O | ? | -20.7% | -3.6% | 13.0% | 13.9 | 11.8%
CCNC(=O)C1(C)CCN(Cc2csc(-c3ccccc3)n2)C1 (stereo not given) | · | 11.6µM* | ? | -21.5% | -16.7 | 0.2%
CCOc1ccc(S(=O)(=O)Nc2ccc(C(=O)NCc3ccncc3)cc2)cc1 | 7.3% | 1.7% | 1.3% | 8.0% | -7.7 | 1.3%
Cn1cc(S(=O)(=O)N2CCc3ccccc32)cc1C(=O)NC(C)(C)C | ? | 2.59µM* | 3.26µM* | ? | 36.0 | -10.0%
CC(C(=O)N1CCN(Cc2ccc3c(c2)OCO3)CC1)n1cc([N+](=O)[O-])cn1 (stereo not given) | -5.1% | -8.8% | 7.9% | 10.7% | 28.9 | 2.4%
Cc1cc(Br)c(NC(=O)CSc2n[nH]c(N)n2)c(Br)c1 | 0.9% | -0.3% | -23.2% | -7.6% | 0.0 | 4.6%
Cc1cc(C)c(/C=C/c2onc(C)c2S(=O)(=O)N2CCC(C(=O)Nc3ccc(Cl)c(C(F)(F)F)c3)CC2)c(C)c1 | · | 5.8µM* | 4.11µM* | · | · | ·
Cc1cc(C)c2c(n1)sc1c(N3CCN(C)CC3)ncnc12 | ? | 13µM* | ? | 2.7% | · | -0.3%
Cc1cccc(CSc2nnc3[nH]c(=O)cc(-c4ccccc4)n23)c1 | · | -11.9% | 2.3% | · | · | ·
Cc1cc(Cl)c(OCCCN(C)C)c(Br)c1 | -4.0% | -24.0% | -1.3% | -1.5% | -6.1 | -13.9%
O=C(NCc1cccs1)c1ccc2sc(COCCO)nc2c1 | · | -19.7% | -5.4% | 27.2% | 6.1 | 7.2%
SMILES | ELG1 DNA repair | DT40 TDP1 no CPT | TDP1 cell CPT | HT1080-NT tox | IL1B secr inh | HT1080 IDH1KD tx
C=C(C)c1cccc(C(C)(C)NC(=O)N2CCC(C(N)=O)CC2)c1 | 1.1% | -1.4% | 0.8% | 3.8% | -0.5 | -1.2%
Cc1cccc(N(CC(N)=O)C2SC(=O)N(Cc3cccc(C(=O)O)c3)C2=O)c1 (stereo not given) | · | -4.9% | -1.3% | · | · | ·
CC1CN(C(=O)c2ccccc2)C(=Nc2cccc(S(=O)(=O)N(C)C)c2)S1 (stereo not given) | 8.6% | -9.4% | -21.2% | -4.4% | 14.2 | -6.3%
Nc1ncc([N+](=O)[O-])cc1S(=O)(=O)c1ccccc1 | · | ? | -28.0% | -2.2% | 0.0 | -2.0%
COc1cccc(NC(=S)/C(=C(\[O-])c2ccc(OC(F)F)cc2)[n+]2ccccc2)c1 | 14.1% | 14.6µM* | 13µM* | -10.2% | 25.8 | -2.2%
COc1ccc(C2=C(C)C(N3CCC(C(=O)Nc4ccc(F)cc4C)CC3)=NS2(=O)=O)cc1 | · | -15.0% | -23.6% | · | · | ·
Cc1cc(C)c2c(N)c(-c3nnc(SCc4ccc(Cl)cc4)n3C)sc2n1 | -12.6% | ? | -4.3% | 5.8% | 23.3 | 8.5%
Cc1ccc(-n2c3nc(=O)[nH]c(=O)c-3cc3cc([N+](=O)[O-])ccc32)cc1C | ? | 1.3µM* | 0.581µM* | -29.5% | 0.0 | ?
CCOC(=O)c1c(NC(=O)c2cc3n(n2)C(C(F)(F)F)CC(c2ccccc2)N3)sc(C)c1C (stereo not given) | ? | 14.6µM* | ? | -0.2% | 9.0 | -2.3%
CN1CCCN(C(=O)[C@@H]2C[C@@H](Sc3nc4ccccc4[nH]3)CN2Cc2ccc(OC(F)(F)F)cc2)CC1 | · | ? | -15.6%[9.04 µM] | · | · | ·
O=C(NC1CCCc2ccccc21)c1cnn2c1NC(=C1CC1)C=C2C(F)F (stereo not given) | · | 20µM* | 11.2µM* | -25.2% | · | -20.3%
OC[C@@H]1CN(Cc2ccc(Cl)cc2)C[C@H](n2cnc3c(N4CCN(c5ccccc5)CC4)ncnc32)O1 | · | 18.4µM* | ? | 18.4µM* | -17.6 | 16.4µM*
CC1CCN(C(=O)c2[nH]cnc2C(=O)N2CCN(c3ccccc3)CC2)CC1 | 13.8% | -14.4% | -15.2% | 2.7% | 16.0 | 16.2%
Cc1ccccc1CNC(=O)Cn1ncn2nc(-c3cccs3)cc2c1=O | · | ? | -14.8% | · | · | ·
CC(C)(C)OC(=O)C[C@@H]1C/C=C\C[C@H](CC(=O)N[C@H](CO)Cc2ccccc2)C(=O)N[C@H](Cc2ccccc2)COC1=O | ? | 13µM* | -46.8% | 2.1% | 12.1 | -4.7%
COc1ccc(S(=O)(=O)N2CCC(C(=O)N[C@@H](C)C(=O)NCc3ccccn3)CC2)cc1 | · | -12.9% | -3.4% | 6.2% | -6.2 | 7.4%
O=C(Cc1cccc(NC(=O)C2CCCN(C(=O)C3CCCCC3)C2)c1)Nc1ccc(C(=O)N2CCCCC2)cc1 (stereo not given) | · | -23.6% | 2.8% | 9.9% | 7.7 | 15.5%
OC(c1ccc2ccccc2c1)c1ncc(-c2cccc3ccccc23)[nH]1 (stereo not given) | · | ? | ? | 18.4µM* | ? | 25.9µM*
Cc1cc(C)n(-c2nnc(C)n2/N=C/c2ccccc2OCc2ccccc2Cl)n1 | -34.9% | 20.6µM* | ? | -5.6% | -6.0 | -23.1%
